Test results from PubChem BioAssay AID588852 (The Scripps Research Institute Molecular Screening Center, 2011).
Out of some 360,000 compounds screened, about 4,600 (1.3%) were called active.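 Rule for the calls: active = percent inhibition above its own plate's cutoff, namely the mean of that plate's compound wells plus 3 SD; inactive = the rest.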 The sample as a whole holds a higher share of actives than the screen did.

biological target: Muscarinic acetylcholine receptor M1 (Homo sapiens) (UniProt P11229); test: CHRM1 blockers of acetylcholine calcium response – CHO-K1 cells, Fluo-8 calcium fluorescence, 1536-well, primary screen (AID 588852); conditions: CHO-K1 hM1, Fluo-8 calcium fluorescence, ACh EC80 antagonist; at 3 µM; hits give high values;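 note: peak over basal fluorescence ratio during 140 s after agonist addition; 0% = ACh EC80 plus DMSO and 100% = DMSO alone without agonist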
Sequence (P11229 whole entry, looked up): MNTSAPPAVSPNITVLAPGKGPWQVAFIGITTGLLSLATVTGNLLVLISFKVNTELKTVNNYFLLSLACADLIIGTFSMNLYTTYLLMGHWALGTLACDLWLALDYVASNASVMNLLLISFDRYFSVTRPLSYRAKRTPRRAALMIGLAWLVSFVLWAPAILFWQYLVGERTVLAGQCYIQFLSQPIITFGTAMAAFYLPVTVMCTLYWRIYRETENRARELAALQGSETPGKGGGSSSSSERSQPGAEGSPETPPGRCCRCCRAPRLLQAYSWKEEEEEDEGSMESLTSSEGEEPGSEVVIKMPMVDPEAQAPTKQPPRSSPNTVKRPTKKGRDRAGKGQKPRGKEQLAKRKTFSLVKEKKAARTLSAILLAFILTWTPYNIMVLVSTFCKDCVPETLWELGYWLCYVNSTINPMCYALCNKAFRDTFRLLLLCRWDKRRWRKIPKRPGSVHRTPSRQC

inhibition, active:
O=C(c1ccc(-n2cnnn2)cc1)N1CCN(C(c2ccccc2)c2ccccc2)CC1 78.5%
Cc1cc(N2CCCC2)ccc1NC(=O)COc1ccc(Cl)cc1 38.5%
CN(CC1CCCN(CCc2cccc(C(F)(F)F)c2)C1)C(=O)c1ccc2nc[nH]c2c1 (stereo unspecified) 84.4%
CCOC(=O)c1[nH]c2ccc(C)cc2c1N=C(C)N(C)C 33.5%
Cc1cccc(C(=O)N2CCC(c3nc4ccccc4s3)CC2)c1 41.2%
O=C(/C=C(O)/C=C/c1ccc(O)cc1)/C=C/c1ccc(O)cc1 33.7%
Cc1nc2c(OCc3ccc(Cl)cc3)cccn2c1N(C)Cc1cccs1 38.4%
CCCCN(C)C(=O)c1ccc2c(c1)N(CC)C(=O)c1ccccc1S2(=O)=O 37.7%
CCN(CC)CCN(C(=O)c1cc(Cl)sc1Cl)c1nc2cc3c(cc2s1)OCO3 83.7%

inhibition, inactive:
Cc1cc(Nc2cc(N3CCN(C)CC3)nc(Sc3ccc(NC(=O)C4CC4)cc3)n2)n[nH]1 -2.83%
CC(NC(=O)Nc1ccccc1)c1ccccc1 (stereo unspecified) -2.37%
c1ccc2cc3[nH]c(CN4CCCCC4)nc3cc2c1 -5.8%
CN(C)S(=O)(=O)N1CCC(Oc2cccc(C(=O)NCCCC3CCCC3)c2)CC1 26.7%
COc1ccc(N2CCN(C(=O)COc3ccc4c(C)cc(=O)oc4c3)CC2)cc1 -5.75%
Cn1cc(CN2CCCCC2c2ccccn2)c(-c2ccc3c(c2)OCCO3)n1 (stereo unspecified) -3.05%
C=C(C)c1cccc(C(C)(C)NC(=O)NC2CCCC2)c1 -0.33%
c1ccc(CNCc2ccc(CNCc3ccccc3)cc2)cc1 2.12%
COc1ccc(CC(N)c2csc(NC(=O)NC(c3ccccc3)c3ccccc3)n2)cc1 (stereo unspecified) -1.87%
O=C(NCC1CCCO1)c1ccccc1-c1nc(-c2ccccc2Cl)no1 (stereo unspecified) 6.15%
CSc1nc(C)nc(C2CC2)c1C#N -5.81%
CN1C(=O)c2ccc(NC(=O)c3c(F)c(F)c(F)c(F)c3F)cc2C1=O -10%
FC(F)(F)c1cccc(N/N=C/c2ccccc2)c1 -6.47%
COc1cccc(CNn2cn[nH]c2=S)c1OCc1ccccc1 -12.7%
O=S1(=O)CCN(Cc2ccccc2)CC1 -8.4%
CCCCC[C@@H]1C=C(C(=O)OCC)[C@H](c2ccccc2)N1S(=O)(=O)c1ccc(C)cc1 7.33%
COc1cccc(OCc2cc(C(=O)N3CCN(C(=O)c4ccco4)CC3)no2)c1 -3.65%
CC(C)(c1ccccc1)c1ccc(OCCN2CCCC2)cc1 8.05%
O=C(NCC(=O)N(CC1CCCO1)C(C(=O)NC1CCCCC1)c1ccccc1)c1ccco1 (stereo unspecified) -7.84%
CCN(CC)S(=O)(=O)c1ccc(N(C)CCc2ccc(OC)c(OC)c2)nc1 -0.86%
CC(C)(O)C#Cc1ccc(CNC[C@H]2O[C@@H](n3cnc4c(=O)[nH]c(N)nc43)[C@H](O)[C@@H]2O)s1 3.48%
CC1(Cc2cccc(C#N)c2)C(=O)Nc2ccc(-c3cccc(C(F)(F)F)c3)cc21 (stereo unspecified) -21.5%
Cc1ccccc1OCC(=O)NNC(=O)c1cc(S(=O)(=O)N(C)C)ccc1N1CCCC1 -9.89%
COC(=O)c1ccc(CNC(=O)c2ccc(S(=O)(=O)N3CCCCCC3)cc2)cc1 -11.2%
O=C(CCN1CCN(c2ccccc2)CC1)NNC(=S)Nc1ccccc1 17.2%
O=S1(=O)CC(N2CCN(CCO)CC2)CN1C1CCCC1 (stereo unspecified) -4.22%
COc1ccc(Nc2cc(=O)n(-c3ccccc3)c3c2c(=O)n(C)c(=O)n3C)cc1 12.9%
N/C(=N\OC(=O)Nc1ccccc1)c1ccno1 -25%
CN1CCN(CCCCOc2ccccc2-c2ccccc2)CC1 -6.34%
COc1ccc(CC2(CO)CCN(Cc3cnn(C)c3)CC2)cc1 1.8%
CCc1ccc(NC(=O)C(=O)N/N=C(\C)CC(=O)NCCOC)cc1 -7.5%
Cc1ccc([C@@H]2CC(=O)[C@@H]3CN(S(=O)(=O)c4ccc(C)cc4)[C@H](c4ccccc4F)C[C@@H]3N2S(=O)(=O)c2ccc(Cl)cc2)cc1 -10%
CC/C(=N\NC(=S)NC(C)C)c1ccc(OC(F)F)cc1 8.57%
Cc1ccc(C)c(N2CCN(C(=O)CCCn3c(=O)c4cccn4c4cccnc43)CC2)c1 -0.03%
CCN1CCN(CCNC(=O)c2ccc3c(c2)NC(=O)/C(=C\c2cccc(Cl)c2)S3)CC1 3.02%
CSCCC(NC(=O)c1ccco1)C(=O)NCCc1ccc(F)cc1 (stereo unspecified) 4.11%
Cc1nnc(NC2=NCCCCC2)o1 4.98%
